PubChem BioAssay (NCI)
The panel holds about 79,000 compounds, 15% with a hit somewhere; the sample as a whole holds those more often. Activity calls are given as the source filed them. No stated cut-off is given here; in the data, active means growth inhibition above about 70%; inactive means the rest.

Legend:
[1] = NCI Yeast Anticancer Drug Screen. Data for the mgt1 strain (AID 153); details: S. cerevisiae mgt1 mutant growth inhibition, active compounds read high
Method in brief: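 Growth inhibition relative to vehicle controls was scored for the mgt1 yeast strain after compound exposure.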

[2] = NCI Yeast Anticancer Drug Screen. Data for the rad50 strain (AID 155);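 further: 0% = growth of vehicle-only cultures of the same strain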; details: S. cerevisiae rad50 strain growth inhibition, active compounds read high
Method in brief: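 Cells are treated with compound, grown, and their growth is then scored against vehicle-only cultures of the same repair-deficient yeast strain.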

[3] = NCI Yeast Anticancer Drug Screen. Data for the mec2-1 strain (AID 157); details: S. cerevisiae mec2-1 strain, active compounds read high
Method in brief: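 Growth inhibition is read against vehicle-treated controls after compound exposure of the mec2-1 yeast strain, which is defective in DNA damage repair or cell cycle control.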

[4] = NCI Yeast Anticancer Drug Screen. Data for the rad14 strain (AID 159);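 further: 0% = growth of vehicle-treated control cultures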; details: S. cerevisiae rad14 strain growth inhibition, active compounds read high
Method in brief: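 Readout: yeast growth inhibition, referenced to vehicle-only cultures. Strain bears a defined alteration in DNA damage repair.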

[5] = NCI Yeast Anticancer Drug Screen. Data for the sgs1 mgt1 strain (AID 161);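 further: 0% = growth of cultures given vehicle only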; details: S. cerevisiae sgs1 mgt1 strain, active compounds read high
Method in brief: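 Yeast cells carrying a defined DNA-repair defect were exposed to test compounds. Growth inhibition was measured relative to vehicle-treated controls.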

[6] = NCI Yeast Anticancer Drug Screen. Data for the CLN2oe strain (AID 163);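 further: 0% = growth of vehicle-only control cultures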; details: S. cerevisiae CLN2oe strain, active compounds read high
Method in brief: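 Compound-treated yeast; growth vs vehicle ctrl = % inhibition. Genetically altered strain (cell-cycle control).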

[7] = NCI Yeast Anticancer Drug Screen. Data for the cln2 rad14 strain (AID 165);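 further: 0% = growth equal to vehicle treated cultures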; details: S. cerevisiae cln2 rad14 strain, active compounds read high
Method in brief: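 Growth inhibition, relative to vehicle-treated controls, is the read-out. The test organism is a yeast strain with defined genetic alterations, cln2 rad14.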

[8] = NCI Yeast Anticancer Drug Screen. Data for the bub3 strain (AID 167); details: S. cerevisiae bub3 mutant strain, active compounds read high
Method in brief: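 Part of a panel of yeast mutants defective in DNA damage repair or cell cycle regulation. Each strain is grown with compound, and inhibition is calculated relative to solvent-treated cultures.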

[9] = NCI Yeast Anticancer Drug Screen. Data for the wt2 strain (AID 169);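 further: 0% = growth of vehicle-treated yeast cultures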; details: S. cerevisiae wt2 strain growth inhibition, active compounds read high
Method in brief: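 Compound exposure of yeast; growth compared with vehicle controls; inhibition reported.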

[10] = NCI Yeast Anticancer Drug Screen. Data for the sgs1 strain (AID 173);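 further: 0% = growth of vehicle-only control cultures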; details: S. cerevisiae sgs1 mutant, active compounds read high
Method in brief: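 Compounds applied to genetically altered yeast; growth compared with vehicle-treated cultures to give % inhibition.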

[11] = NCI Yeast Anticancer Drug Screen. Data for the mlh1 rad18 strain (AID 175); details: S. cerevisiae mlh1 rad18 strain growth inhibition, active compounds read high
Method in brief: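 Cells of a genetically altered yeast strain, deficient in DNA damage repair, were treated with compound. Their growth was then compared with that of vehicle-treated cultures to give inhibition.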

[12] = NCI Yeast Anticancer Drug Screen. Data for the rad18 strain (AID 177); details: S. cerevisiae rad18 mutant growth inhibition, active compounds read high
Method in brief: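 Compounds are applied to a repair-deficient yeast strain, and growth is compared with that of vehicle-treated cultures to give percent inhibition.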

[13] = at 5.0 µM (retest, dose inferred, filed as 0.5)
[14] = at 50.0 µM (retest, dose inferred, filed as 5.0)

Measured: growth inhibition

O=C(O)[C@H]1[C@@H](C2CCCCC2)O[C@@H](C2CCCCC2)O[C@H]1C(F)(F)F
active: [2]; at 50.0 µM 88.1% | [3]; at 50.0 µM 91.8% | [5]; at 50.0 µM 85.5% | [7]; at 50.0 µM 87.3% | [8]; at 50.0 µM 87.8% | [11]; at 50.0 µM 83.8%
inactive: [1]; at 1.2 µM 0% | [1]; at 3.7 µM -4% | [1]; at 11.0 µM 10% | [1]; at 33.0 µM -17% | [1]; at 100.0 µM 0% | [2]; at 1.2 µM -4% | [2]; at 3.7 µM -5% | [2]; [13] -46% | [2]; at 11.0 µM -19% | [2]; at 33.0 µM -4% | [2]; [14] 61% | [2]; at 100.0 µM -2% | [3]; at 1.2 µM 2% | [3]; at 3.7 µM -2% | [3]; [13] -19% | [3]; at 11.0 µM 1% | [3]; at 33.0 µM -4% | [3]; [14] 16% | [3]; at 100.0 µM 5% | [4]; at 1.2 µM -1% | [4]; at 3.7 µM -1% | [4]; at 11.0 µM 0% | [4]; at 33.0 µM 0% | [4]; at 100.0 µM -1% | [5]; [13] -25% | [5]; [14] 12% | [6]; at 1.2 µM -1% | [6]; at 3.7 µM -1% | [6]; at 11.0 µM -13% | [6]; at 33.0 µM -8% | [6]; at 100.0 µM 4% | [7]; [13] -11% | [7]; [14] -8% | [8]; at 1.2 µM -4% | [8]; at 3.7 µM 2% | [8]; [13] -20% | [8]; at 11.0 µM 3% | [8]; at 33.0 µM -2% | [8]; [14] 5% | [8]; at 100.0 µM -1% | [9]; at 1.2 µM -2% | [9]; at 3.7 µM -3% | [9]; at 11.0 µM -3% | [9]; at 33.0 µM -4% | [9]; at 100.0 µM -1% | [10]; at 1.2 µM -2% | [10]; at 3.7 µM 0% | [10]; at 11.0 µM 1% | [10]; at 33.0 µM 1% | [10]; at 100.0 µM 1% | [11]; [13] -3% | [11]; [14] 18% | [12]; at 1.2 µM -6% | [12]; at 3.7 µM -4% | [12]; at 11.0 µM -8% | [12]; at 33.0 µM -6% | [12]; at 100.0 µM -2%
